# Measured values taken from PubChem BioAssay (NCI).
# The panel holds about 83,000 compounds, 20% with a hit somewhere; the sample as a whole holds those more often.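 The test compound was applied at a single concentration to cells in 96-well plates for 48 hours, and percent growth was recorded.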 A number with no mark means an inactive call. Activity calls are given as the source filed them. How the source made its calls: active means growth percent below 10; inactive means the rest.
# Tests used:
# Test in all cases: NCI-60 one-dose screen, 48 h (100 = growth as untreated, 0 = no growth, -100 = all killed)
# RPMI-8226 leukemia = details: 10 µM unless noted
# OVCAR-8 ovarian = details: 10 µM unless noted
# OVCAR-5 ovarian = details: 10 µM unless noted
# OVCAR-4 ovarian = details: 10 µM unless noted
# SK-OV-3 ovarian = details: 10 µM unless noted
# IGROV1 ovarian = details: 10 µM unless noted
# OVCAR-3 ovarian = details: 10 µM unless noted
# HS 578T breast = details: 10 µM unless noted
# NCI/ADR-RES ovarian = details: 10 µM unless noted
# T-47D breast = details: 10 µM unless noted
# BT-549 breast = details: 10 µM unless noted
# MDA-MB-435 melanoma = details: 10 µM unless noted
# SW-620 colon = details: 10 µM unless noted
# MCF7 breast = details: 10 µM
# HCT-116 colon = details: 10 µM unless noted
# HCC-2998 colon = details: 10 µM unless noted
# KM12 colon = details: 10 µM unless noted
Structure (SMILES),growth (RPMI-8226 leukemia),growth (OVCAR-8 ovarian),growth (OVCAR-5 ovarian),growth (OVCAR-4 ovarian),growth (SK-OV-3 ovarian),growth (IGROV1 ovarian),growth (OVCAR-3 ovarian),growth (HS 578T breast),growth (NCI/ADR-RES ovarian),growth (T-47D breast),growth (BT-549 breast),growth (MDA-MB-435 melanoma),growth (SW-620 colon),growth (MCF7 breast),growth (HCT-116 colon),growth (HCC-2998 colon),growth (KM12 colon)
O=C(Nc1ccc(N2CCNCC2)cc1)c1[nH]ncc1Nc1cc(C2CC2)ncn1,55.4%,81.2%,99%,62.3%,10.3%,33.4%,43.7%,41.1%,102%,57.1%,42.9%,50.6%,33.1%,37%,14.6%,46.3%,21.1%
COc1cc2nc(-c3cnc(N(C)C)nc3)nc(NC3CCN(Cc4ccccc4)CC3)c2cc1OC,-50.5% (active),-42.9% (active),-94.8% (active),-93.5% (active),-68% (active),-76.4% (active),-85.1% (active),-47% (active),-54.1% (active),-46.6% (active),-1.66% (active),-83.6% (active),-56.3% (active),-65.5% (active),-80.6% (active),-92.7% (active),-60.9% (active)
CCOC(=O)c1c(C=O)nc2ccccc2c1/C=C/c1ccc(Cl)cc1,85.7%,104%,101%,85.6%,95.1%,80.9%,98.6%,90.6%,103%,86.2%,99.6%,101%,103%,78%,82.4%,110%,96.1%
COc1nccc2cc3c(=O)n4c(cc5ccccc54)c(=O)n3c12,95.7%,111%,107%,97.3%,102%,66.9%,103%,106%,100%,68.4%,104%,110%,101%,49.1%,104%,104%,103%
O=C(Nc1ccc(Cl)cc1)c1cc2ccccc2cc1OP(=O)(O)O,-10.1% (active),27.9%,69.1%,25%,19%,-1.26% (active),10.7%,32.9%,16.6%,25.4%,11.7%,15.8%,42.3%,54%,10.8%,47.9%,56.2%
COc1ccc(-c2nsc3c2NC(=O)CC3c2ccsc2)cc1 (stereo not drawn),21.5%,30.7%,33%,31.1%,-4.77% (active),15.7%,-39.3% (active),32.5%,22.2%,62.7%,12.1%,-44% (active),28.3%,16.7%,10.8%,31.1%,8.01% (active)
CCOC(=O)c1c2c(c(C)n1Cc1ccc(OC)cc1)-c1oncc1CC2,62.9%,88.3%,81.7%,89.6%,105%,80.8%,98.5%,69.7%,85.8%,90.5%,104%,120%,96.4%,97.5%,80.2%,106%,87.9%
CC(=Nc1ccccc1)C1=C(O)C(Cc2ccc(F)cc2)NC1=O (stereo not drawn),5.55% (active),33.3%,44.9%,45.5%,11.7%,36.7%,-36.9% (active),32.1%,10.6%,27.7%,36.8%,-53.7% (active),27.4%,16.3%,27.5%,60.4%,24.5%
CCCCOCc1cc(CN2CCN(C)CC2)c(O)c2ncccc12,48.2%,27.1%,73%,31.1%,42.5%,80.8%,23.9%,79.3%,5.45% (active),67.3%,62%,80.8%,45.6%,27.2%,19.1%,57.8%,40.6%
